Records with an inconclusive call do not appear. A call without a number means that no potency is given here. Activity calls are given as the source filed them. The call rests on the fitted dose curve.
test: qHTS for Inhibitors of Cell Surface uPA Generation: Wild-type Protective Antigen (WT-PrAg) Counterscreen for Cherry-picked Compounds; details: cells, WT protective antigen toxicity counterscreen; series mostly up to 115 µM

Structure (SMILES) | Potency
COc1ccc(-c2nn(CCC#N)cc2C(=O)Nc2cccc([N+](=O)[O-])c2)cc1OC | inactive
CN(C)C(=O)NC(NC(=S)Nc1ccccc1)C(Cl)(Cl)Cl (stereo not given) | inactive
CC(C)(C)S(=O)(=O)N1C[C@H]2CC/C=C\C/C(c3ccccc3)=C\2[C@@H]1CCO | inactive
CCN1CCN(C(c2ccccc2)c2nnnn2Cc2ccc3c(c2)OCO3)CC1 (stereo not given) | inactive
CCOc1cc(C(=O)OCC(=O)c2cc(C)n(CC3CCCO3)c2C)ccc1OCC(=O)N1CCOCC1 (stereo not given) | inactive
CN(C(=O)CCn1c(=S)oc2ccccc21)c1ccc(F)cc1 | inactive
Cc1ccc(CC2CC(=O)N(c3cc(C)ccc3C)C2=O)cc1 (stereo not given) | inactive
Cc1ccc(C(=O)NNC(=O)CNc2cccc(Cl)c2)cc1 | inactive
COC(=O)Cc1c(C)c2ccc(OCC(=O)N3CCCC(C)C3)c(C)c2oc1=O (stereo not given) | inactive
COc1ccc(CNC(=O)C2(CC3CC(c4ccccc4)=NO3)CCNCC2)cc1 (stereo not given) | inactive
Fc1cccc(Cl)c1CSc1ccc(-c2cccnc2)nn1 | inactive
Cc1cccc(Nc2ccc(NCc3ccccc3)nn2)c1 | inactive
O=C(NCc1ccc2c(c1)OCO2)c1ccccn1 | inactive
CC(=O)Nc1nc2ccccc2[nH]1 | inactive
COc1cccc(NC(=O)CSc2nc3ncc(Br)cc3[nH]2)c1 | inactive
COc1ccc(-c2nn(CCC#N)cc2C(=O)Nc2ccccc2)cc1OC | inactive
CCOc1ccc(CN2CCN(C(=O)Cc3ccccc3)CC2)cc1 | inactive
O=C(CN(c1ccccc1F)S(=O)(=O)c1ccccc1)Nc1ccc2c(c1)OCCO2 | inactive
COc1ccc(CCNC(=O)CSc2nc(N)c3c(C)c(C)oc3n2)cc1OC | inactive
O=C(NNC(=O)c1cccc(-n2cccc2)c1)c1ccc(F)cc1 | inactive

Structure (SMILES) | Potency
CC1(NC(=O)CSc2nnc(-c3c[nH]c4ccccc34)n2C2CC2)CCS(=O)(=O)C1 (stereo not given) | inactive
CCN(c1ccccc1)S(=O)(=O)c1ccc(NC(=O)c2ccco2)cc1 | inactive
CCNC(=S)NNC(=O)C(c1ccccc1)c1ccccc1 | inactive
CCC1Nc2ncnc(N3CCCCC3)c2N(Cc2ccc(Cl)cc2)C1=O (stereo not given) | inactive
COCCNC(=O)COCc1cc(-c2ccc3c(c2)OCO3)on1 | inactive
Cc1ccc(S(=O)(=O)N(C)c2ccc(OC(=O)c3ccc(=O)[nH]c3)cc2)cc1 | inactive
CS(=O)(=O)N1CCC(C(=O)Nc2ccccc2)CC1 | inactive
C=CCOC(=O)C1=C[C@H](c2ccc(C(F)(F)F)cc2)[C@@H](CCCO)[C@H](OCC)O1 | inactive
COc1ccc(NC(=O)Nc2nnc(N3CCCCC3C)s2)cc1OC (stereo not given) | inactive
Brc1ccsc1/C=N/Nc1ccccc1 | inactive
COc1ccc(OC)c(NC(=O)C2CCCN2C(=O)C2CCC(C)CC2)c1 (stereo not given) | inactive
Cc1ccc(NC(=O)C(C)S)cc1 (stereo not given) | inactive
O=C(CN1CCCC1)Nc1cccc(Cl)c1Cl | inactive
O=C(NCCCn1ccnc1)C(=O)NCC(c1cccnc1)N1CCN(c2ccc(F)cc2)CC1 (stereo not given) | inactive
O=C1OCC/C1=C\c1ccc(O)cc1 | inactive
COC(=O)CCSCC(=O)N1N=C(c2ccc(OC)cc2)CC1c1cccc(OC)c1OC (stereo not given) | inactive
Cc1ccc(-n2c(O)c(C=NCCN3CCNCC3)c(=O)[nH]c2=S)cc1 | inactive
COc1ccc(C2=C/C(=C\c3ccccc3OC(C)=O)C(=O)O2)cc1 | inactive
CCOC(=O)c1c(NC(=O)CC2SC(N)=NC2=O)sc2c1CCC(C)C2 (stereo not given) | inactive
Cc1ccc2cc(C=O)c(Cl)nc2c1 | inactive

— PubChem BioAssay AID720518 (National Center for Advancing Translational Sciences (NCATS), 2013)
